Pf Dd2 growth = P. falciparum Dd2 growth inhibitors, primary screen, SYBR Green fluorescence, single dose replicates; actives 2.3% (n = 94,000); activity change, % at 10 µM; 72 h; hits give low values; AID 1159554, 2015; in the data active = activity change below about -80%
C diff growth = C. difficile growth inhibitors, primary screen, HTS; growth activity, negative = inhibition, % at 16 µg/mL (by protocol); Clostridium difficile clinical isolate growth, OD600, 24 h; hits give low values; actives 0.25% (n = 86,000); AID 1259249, 2017;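 active = mean growth activity at or below -80% and every replicate also at or below -80%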;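 note: 0% = DMSO wells and -100% = levofloxacin 16 µg/mL wells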
Tcruzi prolif = T. cruzi intracellular proliferation inhibitors, primary screen, cell-based, beta-gal Tulahuen parasites, NIH3T3 host, luminescence. T. cruzi beta-gal in NIH3T3, GalScreen luminescence, 90 h. actives 5.9% (n = 77,000). inhibition, % at 8.34 µM;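 active = mean inhibition above about 93%, with at least 55% of replicates each passing it, limit read from the data, passing the limit was not always enough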
* marks the source's active call; other numbers are inactive results; ? = inconclusive; · = not tested or not shown. An excerpt weighted towards active compounds, which were near 6.8% of everything screened.

SMILES	Pf Dd2 growth	C diff growth	Tcruzi prolif
C[C@@H]1CN([C@@H](C)CO)C(=O)c2cccc(NC(=O)c3nc4ccccc4s3)c2O[C@@H]1CN(C)Cc1ccc(C(=O)Nc2ccccc2N)cc1	-91*	·	93
C[C@@H]1CN([C@H](C)CO)C(=O)c2cccc(NS(=O)(=O)c3ccccc3)c2O[C@@H]1CN(C)Cc1ccc(-c2ccccc2)cc1	-4	·	64
COCC#Cc1ccc2c(c1)O[C@H](CN(C)Cc1ccccc1F)[C@@H](C)CN([C@H](C)CO)S2(=O)=O	-68	-4	-18
C[C@@H]1CN([C@H](C)CO)C(=O)c2cc(NC(=O)C3CCCCC3)ccc2O[C@@H](C)CCCCO[C@@H]1CN(C)S(=O)(=O)c1ccc(F)cc1	-82*	-4	79
C[C@H](CO)N1C[C@H](C)[C@@H](CN(C)C(=O)Nc2ccc3c(c2)OCO3)Oc2ccc(NC(=O)Nc3ccc(C(F)(F)F)cc3)cc2CC1=O	-93*	5	·
COc1ccc(CN(C)C[C@@H]2Oc3ccc(NC(=O)Cc4ccccc4)cc3CC(=O)N([C@@H](C)CO)C[C@H]2C)cc1	-23	6	·
N#Cc1ccc(-c2ccc([C@H]3[C@@H](CO)N4C(=O)CN(C(=O)Cc5ccccc5)C[C@@H]34)cc2)cc1	-85*	-1	·
O=C(C1CCC1)N1CC2(C1)[C@H](c1ccccc1)[C@H](CO)N2Cc1cccnc1	-11	9	·
COc1cccc(NC(=O)Nc2ccc3c(c2)C(=O)N(C)C[C@@H](OC)[C@H](C)CN[C@@H](C)CO3)c1	-87*	·	26
C[C@H](CO)N1C[C@H](C)[C@@H](CN(C)C(=O)Nc2ccc(F)cc2)Oc2ccc(NC(=O)Nc3ccc(C(F)(F)F)cc3)cc2CC1=O	-88*	17	10
C[C@H]1CN([C@@H](C)CO)C(=O)c2c(c3ccccc3n2C)-c2ccccc2CO[C@H]1CN(C)S(=O)(=O)c1ccc(C(F)(F)F)cc1	-91*	-5	·
C[C@H](CO)N1C[C@H](C)[C@H](CN(C)Cc2ccc(C(=O)Nc3ccccc3N)cc2)Oc2c(NS(=O)(=O)c3ccccc3)cccc2C1=O	-86*	-4	·
COc1ccc(S(=O)(=O)N(C)C[C@@H]2Oc3cc(C#CC4CCCCC4)ccc3S(=O)(=O)N([C@H](C)CO)C[C@H]2C)cc1	-86*	·	39
O=C(Nc1ccc(Cl)cc1)N1[C@@H]2CNC[C@H]1C2c1ccc(/C=C/c2ccccc2)cc1 (stereo partly specified)	-40	-98*	·
C[C@@H]1CCCCO[C@@H](CN(C)S(=O)(=O)c2ccc(F)cc2)[C@@H](C)CN([C@H](C)CO)C(=O)c2cc(NS(=O)(=O)c3ccc(F)cc3)ccc2O1	-47	-1	49
N[C@H]1CC[C@H](CCn2cc(-c3ccccn3)nn2)O[C@@H]1CO	-15	·	-3
C[C@@H]1CCCCO[C@H](CN(C)Cc2ccc3c(c2)OCO3)[C@H](C)CN([C@@H](C)CO)C(=O)c2cc(NC(=O)Nc3ccccc3)ccc2O1	?	5	16
C/C=C/c1cnc2c(c1)C(=O)N([C@@H](C)CO)C[C@@H](C)[C@@H](CN(C)C(=O)NC1CCCC1)O2	28	3	43
CC(=O)N1[C@H](CO)[C@@H]2c3ccccc3N(S(=O)(=O)c3ccc(F)cc3)C[C@@H]21	2	-4	16
CN(C)CCCNC(=O)C[C@@H]1CC[C@@H]2[C@H](COC[C@@H](O)CN2C(=O)c2ccncc2)O1	2	-2	-80
C[C@@H]1CN([C@H](C)CO)C(=O)c2cc(NC(=O)Nc3ccccc3)ccc2O[C@@H](C)CCCCO[C@H]1CN(C)C	-19	3	18
C[C@@H]1CN([C@@H](C)CO)C(=O)c2cccc(NC(=O)C3CCOCC3)c2O[C@H]1CN(C)Cc1ccc(-c2ccccc2)cc1	-84*	-3	56
C[C@@H]1CN([C@H](C)CO)C(=O)c2cccc(NC(=O)c3nc4ccccc4s3)c2O[C@H]1CN(C)Cc1ccc(C(=O)O)cc1	-11	-2	31
C[C@@H]1CCCCO[C@@H](CN(C)S(=O)(=O)c2ccc(Cl)cc2)[C@@H](C)CN([C@H](C)CO)C(=O)c2cc(NS(=O)(=O)c3ccc(Cl)cc3)ccc2O1	-24	9	74
CCCC(=O)N1CC2(C1)CN(Cc1ccccc1F)[C@H](CO)c1c2c2ccc(OC)cc2n1C	-87*	6	·
SMILES	Pf Dd2 growth	C diff growth	Tcruzi prolif
COCCNC(=O)C[C@@H]1C[C@@H]2c3cc(NC(=O)Nc4ccc(F)cc4)ccc3O[C@@H]2[C@H](CO)O1	16	1	13
COCC(=O)N[C@@H]1CC[C@H](CC(=O)NCc2ccccc2OC)O[C@H]1CO	5	·	-35
CC(C)CC#Cc1ccc2c(c1)O[C@@H](CN(C)Cc1cncnc1)[C@H](C)CN([C@@H](C)CO)S2(=O)=O	-36	2	82
C[C@H](CO)N1C[C@H](C)[C@@H](CN(C)C(=O)C2CC2)Oc2cc(-c3cncnc3)ccc2S1(=O)=O	51	2	29
COc1ccc2c3c(n(C)c2c1)[C@@H](CO)N(C(=O)Nc1ccc(F)cc1)CC31CCN(CC2CCOCC2)CC1	-76	-2	·
C[C@@H]1CN([C@@H](C)CO)C(=O)c2cc(NC(=O)CCCN(C)C)ccc2O[C@H]1CN(C)Cc1ccncc1	7	-2	-2
COC(=O)[C@]1(CCS(=O)(=O)c2ccccc2)N=C(c2ccc(OCCCO)cc2)O[C@@H]1c1ccccc1CN=[N+]=[N-]	·	1	·
C[C@@H]1CN([C@@H](C)CO)C(=O)Cc2cc(NC(=O)Nc3ccccc3)ccc2O[C@@H]1CN(C)Cc1ccc2c(c1)OCO2	-16	7	83
COc1ccc(C#Cc2ccc3c(c2)[C@H]2[C@H](CCN2Cc2ccncc2)[C@H](CO)N3)cc1	-94*	47	·
Cc1noc(C)c1S(=O)(=O)Nc1ccc2c(c1)C(=O)N([C@H](C)CO)C[C@H](C)[C@@H](CN(C)Cc1ccc(C(=O)Nc3ccccc3N)cc1)OCCCC[C@@H](C)O2	?	0	·
CCCNC(=O)N1C[C@H]2[C@@H](c3ccccc31)[C@@H](CO)N2C(=O)Nc1ccccc1	-14	-4	-40
C[C@H]1CCCCO[C@@H](CN(C)S(=O)(=O)c2ccc(F)cc2)[C@@H](C)CN([C@@H](C)CO)C(=O)c2cc(N(C)C)ccc2O1	-1	-15	81
CO[C@@H]1CN(C)C(=O)c2ccc(NC(=O)c3cccc(F)c3)cc2OC[C@H](C)N(C)C[C@H]1C	2	·	-20
CCC(=O)Nc1ccc2c(c1)C(=O)N(C)C[C@H](OC)[C@@H](C)CN(CCC(F)(F)F)[C@@H](C)CO2	12	5	·
C[C@H](CO)N1C[C@H](C)[C@H](CN(C)S(=O)(=O)c2ccc(Cl)cc2)OCCCC[C@H](C)Oc2ccc(NC(=O)Nc3ccc(F)cc3)cc2C1=O	-56	-6	85
